The subject of assay [1] is Human papillomavirus type 1a protein E7 (residues 44-93). The assay can be described thus: small molecules binding HPV E7 44-93 – biochemical, small-molecule microarray, residues 44-93, 635 nm fluorescence, primary screen (AID 1108).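 Further: E7 fragment applied at 1 µg/mL in TBST for 1 h at 4 C; score combines spot fluorescence with its signal to noise ratio.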 As to conditions: fluorescence 635 nm, higher = more signal.
Assay [2] can be described thus: hepatitis C replication reporter changes, two-sided – Huh7 cells, luciferase reporter, HCV replication inhibitor project, primary screen (AID 1109).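 Further: huh7 hepatoma cells harbouring a luciferase neomycin HCV replicon reporter; luciferase luminescence as measure of HCV replicon replication; test concentration not given here.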 As to conditions: Huh7 HCV replicon luciferase reporter, 48 h; higher = more signal. In general terms: In a reporter assay the amount or activity of a reporter protein is the signal.
For assay [3], the target named is Left-right determination factor 2 (Homo sapiens) (UniProt O00292). The experiment in a line: small molecules binding LEFTY2 protein – biochemical, small-molecule microarray, 635 nm fluorescence scan, primary screen (AID 1110). As to conditions: higher = more signal.
In assay [4] the target is Calmodulin-1 (Homo sapiens) (UniProt P0DP23). The assay can be described thus: small molecules binding calmodulin-1 with EGTA – biochemical, small-molecule microarray, Cy5-labelled CALM1, profiling panel (AID 1111).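 Further: labelled calmodulin applied in Tris saline Tween buffer holding calcium plus EGTA and DTT.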 As to conditions: Cy5-CALM1 binding fluorescence, higher = more signal.
The target is the same in assay [5]. The assay can be described thus: small molecules binding Ca-loaded calmodulin-1 – biochemical, small-molecule microarray, Cy5-labelled CALM1, plus calcium, artefact control for SMM control-protein annotation, profiling panel (AID 1112).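 Further: score merges spot fluorescence with signal to noise from triplicate slides.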 As to conditions: Cy5-CALM1 binding fluorescence, higher = more signal.
Assay [6] in a line: probe aWnt5a binding to arrayed compounds – biochemical, biotinylated probe, 635/667 nm fluorescence, primary screen (AID 1113).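 Further: score merges 667 nm fluorescence intensity with signal-to-noise per printed feature.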 As to conditions: small-molecule microarray, higher = more signal.
The nature of assay [7]: probe aShh binding to arrayed compounds – biochemical, biotinylated probe, 635/667 nm fluorescence, primary screen (AID 1114).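 Further: probe is biotin-labelled aShh protein from a stem cell growth factor screen; measures binding of labelled protein to compounds printed on the slide; score merges feature fluorescence at 667 nm with signal-to-noise.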 As to conditions: small-molecule microarray, higher = more signal.
Assay [8] can be described thus: probe aNog binding to arrayed compounds – biochemical, biotinylated probe, 635/667 nm fluorescence, primary screen (AID 1115).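 Further: probe is biotinylated aNog protein used at 0.15 µg/mL for 1 h at 4 C; z-score combines 667 nm fluorescence of each spot with its signal to noise.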 As to conditions: small-molecule microarray, higher = more signal.
Assay [9] deals with Torsin-1A-interacting protein 1 (Homo sapiens) (UniProt Q5JTV8). The assay can be described thus: compound microarray binding of lysate hLAP1 – cell lysate, small-molecule microarray, COS7 lysate, 635/667 nm fluorescence, primary screen (AID 1116). As to conditions: 635 nm fluorescence, higher = more signal.
For assay [10], the target named is Alpha-bungarotoxin (Bungarus multicinctus) (UniProt P60615). The assay can be described thus: compounds binding labelled alpha-BTX control protein – biochemical, small-molecule microarray, Alexa647 label, 635/667 nm fluorescence, artefact control for SMM control protein annotation, profiling panel (AID 1117). As to conditions: alpha-BTX-A647 binding fluorescence, higher = more signal.

A further assay concerns the target Albumin (Bos taurus) (UniProt P02769). The assay can be described thus: compounds binding labelled BSA control protein – biochemical, small-molecule microarray, Alexa647 label, 635/667 nm fluorescence, artefact control for SMM control protein annotation, profiling panel (AID 1118).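 Further: score merges 667 nm emission intensity and signal-to-noise per printed compound spot.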 As to conditions: BSA-A647 binding, fluorescence 635 nm, higher = more signal.
Assay [11] is described as follows: probe aXIP binding to arrayed compounds – biochemical, NeuroSMM set, 635/667 nm fluorescence, primary screen (AID 1119).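 Further: probe is the protein aXip251-270 applied at 1 µg/mL to compound-printed slides; binding of probe to printed compounds measured as 667 nm fluorescence plus signal to noise.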 As to conditions: small-molecule microarray, higher = more signal, called active from +8 up or from −8 down.
Assay [12] in a line: probe aNOTCH3 binding on compound microarray – biochemical, small-molecule microarray, 635/667 nm fluorescence, primary screen (AID 1120).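 Further: probe is a biotin-tagged antibody raised against NOTCH3 rather than NOTCH3 protein; score merges spot fluorescence near 667 nm with spot signal to noise.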 As to conditions: higher = more signal.
Assay [13] is described as follows: probe aNOTCH2 binding on compound microarray – biochemical, small-molecule microarray, 635/667 nm fluorescence, primary screen (AID 1121).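 Further: score merges feature fluorescence read at 667 nm with its signal to noise.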 As to conditions: higher = more signal.
Assay [14] addresses Carbonic anhydrase 2 (Homo sapiens) (UniProt P00918). The assay can be described thus: compounds binding carbonic anhydrase 2 – biochemical, small-molecule microarray, Alexa647-labelled CAII, profiling panel (AID 1122). As to conditions: CAII-A647 binding fluorescence, higher = more signal.
A short description of assay [15]: COS7 lysate on small-molecule microarray, probe aHis, 635 nm (AID 1123).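 Further: z-score combines 667nm fluorescence intensity with signal-to-noise per printed compound spot.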 As to conditions: COS7 cell lysate, fluorescence, higher = more signal.
A short description of assay [16]: probe aLAP1 signal on lysate-treated microarray – cell lysate, small-molecule microarray, COS7 lysate, primary screen (AID 1124).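 Further: lysate comes from COS7 cells expressing LAP1 and is applied at 0.3 µg/mL; score merges spot fluorescence near 667 nm with signal-to-noise over triplicate slides.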 As to conditions: probe aLAP1, fluorescence, higher = more signal.
The test system of another assay is Sam68 (KHDRBS1). The assay can be described thus: compounds binding KHDRBS1 protein – biochemical, small-molecule microarray, 635 nm fluorescence, primary screen (AID 1125).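 Further: score merges 667 nm channel intensity with signal to noise over triplicate slides.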 As to conditions: higher = more signal.
For assay [17], the system named is Chordin-like protein 2 (CHRDL2). The experiment in a line: compounds binding chordin-like 2 – biochemical, small-molecule microarray, 635 nm fluorescence, primary screen (AID 1126).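 Further: printed compound slides probed with Chrdl2 protein at 4 µg/mL for 1 h at 4 C; score merges 667 nm emission intensity with signal to noise over three replicate slides.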 As to conditions: fluorescence 635 nm, higher = more signal.
Assay [18] concerns the target Concanavalin-A (Canavalia ensiformis) (UniProt P02866). The experiment in a line: compounds binding concanavalin A lectin – biochemical, small-molecule microarray, Alexa647 label, 635 nm, artefact control for SMM control protein annotation, primary screen (AID 1127).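 Further: z combines 667 nm emission intensity with signal-to-noise across three replicate slides.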 As to conditions: ConA-A647 binding fluorescence, higher = more signal.

The structures appear in SMILES notation. The source made the active and inactive calls.

Chain of Alpha-bungarotoxin (Bungarus multicinctus) (P60615 whole entry, looked up): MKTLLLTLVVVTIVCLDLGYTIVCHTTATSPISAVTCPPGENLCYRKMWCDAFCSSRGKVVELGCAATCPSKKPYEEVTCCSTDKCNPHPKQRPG
Chain of Left-right determination factor 2 (Homo sapiens) (O00292 whole entry, looked up): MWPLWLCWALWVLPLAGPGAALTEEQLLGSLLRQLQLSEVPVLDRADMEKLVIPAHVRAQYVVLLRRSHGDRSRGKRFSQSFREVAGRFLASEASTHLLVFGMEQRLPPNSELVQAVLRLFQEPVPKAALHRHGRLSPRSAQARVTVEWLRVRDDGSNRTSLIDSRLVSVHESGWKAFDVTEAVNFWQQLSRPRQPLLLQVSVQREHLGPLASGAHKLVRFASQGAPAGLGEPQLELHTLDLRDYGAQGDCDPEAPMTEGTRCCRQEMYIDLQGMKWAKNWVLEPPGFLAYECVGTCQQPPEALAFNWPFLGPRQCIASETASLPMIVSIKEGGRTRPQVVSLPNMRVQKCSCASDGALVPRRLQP
Chain of Albumin (Bos taurus) (P02769 whole entry, looked up): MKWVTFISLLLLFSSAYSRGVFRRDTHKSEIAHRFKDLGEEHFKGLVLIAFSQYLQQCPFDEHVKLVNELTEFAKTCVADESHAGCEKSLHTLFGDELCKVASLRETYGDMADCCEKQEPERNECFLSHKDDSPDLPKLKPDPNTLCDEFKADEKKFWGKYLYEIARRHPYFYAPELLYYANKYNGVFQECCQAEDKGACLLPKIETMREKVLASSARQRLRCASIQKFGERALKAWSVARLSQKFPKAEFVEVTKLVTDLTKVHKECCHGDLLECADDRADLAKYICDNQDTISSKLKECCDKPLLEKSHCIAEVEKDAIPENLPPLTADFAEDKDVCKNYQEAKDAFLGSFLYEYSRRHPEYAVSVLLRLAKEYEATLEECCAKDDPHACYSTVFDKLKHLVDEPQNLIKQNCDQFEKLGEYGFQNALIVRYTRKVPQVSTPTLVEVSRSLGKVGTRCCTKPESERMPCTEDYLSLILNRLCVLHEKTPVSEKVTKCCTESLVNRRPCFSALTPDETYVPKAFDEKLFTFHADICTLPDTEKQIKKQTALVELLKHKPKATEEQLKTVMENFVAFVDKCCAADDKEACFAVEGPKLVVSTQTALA
Chain of Concanavalin-A (Canavalia ensiformis) (P02866 whole entry, looked up): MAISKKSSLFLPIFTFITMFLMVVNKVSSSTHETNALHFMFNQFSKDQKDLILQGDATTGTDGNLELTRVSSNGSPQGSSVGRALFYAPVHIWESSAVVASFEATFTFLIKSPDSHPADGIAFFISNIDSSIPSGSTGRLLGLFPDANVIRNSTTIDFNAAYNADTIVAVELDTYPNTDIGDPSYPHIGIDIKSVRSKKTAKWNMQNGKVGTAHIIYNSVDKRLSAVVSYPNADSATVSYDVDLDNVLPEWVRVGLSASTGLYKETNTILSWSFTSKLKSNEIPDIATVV
Chain of Torsin-1A-interacting protein 1 (Homo sapiens) (Q5JTV8 whole entry, looked up): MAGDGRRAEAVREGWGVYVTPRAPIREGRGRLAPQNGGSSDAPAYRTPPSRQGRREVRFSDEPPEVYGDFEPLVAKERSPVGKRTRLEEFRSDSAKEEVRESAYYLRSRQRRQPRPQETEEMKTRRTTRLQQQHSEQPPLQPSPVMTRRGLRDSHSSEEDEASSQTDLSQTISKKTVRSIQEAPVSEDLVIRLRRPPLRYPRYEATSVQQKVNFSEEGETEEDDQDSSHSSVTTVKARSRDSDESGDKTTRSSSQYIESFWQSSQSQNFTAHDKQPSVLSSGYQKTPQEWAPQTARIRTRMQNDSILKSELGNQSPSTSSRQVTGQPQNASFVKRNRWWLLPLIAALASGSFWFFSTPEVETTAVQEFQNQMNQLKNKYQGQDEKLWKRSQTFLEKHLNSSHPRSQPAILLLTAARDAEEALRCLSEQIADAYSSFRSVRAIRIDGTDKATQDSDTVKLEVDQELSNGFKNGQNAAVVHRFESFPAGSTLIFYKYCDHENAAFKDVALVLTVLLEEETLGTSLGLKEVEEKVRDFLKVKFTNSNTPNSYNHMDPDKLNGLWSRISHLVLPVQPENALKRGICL

For `CN(C)C(=O)[C@@]1(Cc2ccccc2CN=[N+]=[N-])N=C(c2ccc(OCCCO)cc2)O[C@H]1c1ccccc1`, the composite z-score in assay [1] was 0.993; in assay [3], -0.498; in assay [4], 0.691; in assay [5], 0.46; in [6] it was 0.0077; in assay [7] it was -0.0243. Further, the composite z-score was determined as 1.83 in [8]; 1.43 in assay [9]; 1.33 in assay [10]; 0.722 in the assay with Albumin (Bos taurus); 0.103 in [12]; 0.112 in [13]. Also, the composite z-score in [14] was 0.277; in assay [15], 2.69; in assay [16], 0.624; with Sam68 (KHDRBS1) it was 1.28; in [17] it was -0.285; in assay [18], 0.749. In addition, the z-score in assay [2] was -2.96. Further, the composite Z-score in [11] was -0.797 (inactive).

As to `COC(=O)[C@@]1(Cc2ccc(OC)cc2)[C@H]2c3cc(C(=O)N4CCCC4)n(Cc4ccccc4)c3C[C@H]2CN1C(=O)c1ccccc1`, the composite z-score is 1.16 in assay [1]; 0.117 in [3]; 2.3 in assay [4]; 0.817 in [5]; 1.29 in [6]; 2.49 in [7]. Further, the composite z-score is 2.87 in [8]; 0.0976 in assay [9]; 0.75 in assay [10]; 1.05 in the assay with Albumin (Bos taurus); 1.75 in assay [12]; 1.06 in assay [13]. Further, the composite z-score in [14] was 0.791; in [15] it was 3.09; in assay [16], 0.399; in the assay on Sam68 (KHDRBS1), 0.846; in assay [17], -0.401; in assay [18], 1.08. In addition, in assay [2], the z-score is -1.76. Besides, the composite Z-score in assay [11] was 0.401 (inactive).

Consider `CCOC(=O)C[C@H]1[C@H](OC(=O)c2cc3ccccc3oc2=O)[C@@H](NC(=O)Cc2ccc(OC)cc2)c2cc(OCCCO)ccc2N1C(=O)c1ccccc1`, for which the composite z-score in [1] is 0.856; in [3] it was 0.427; in [4] it was -0.13; in [5] it was -0.342; in assay [6] it was -0.139; in [7] it was 0.299. Besides, the composite z-score in [8] is 1.75; in assay [9], 0.559; in [10] it was 0.258; in the assay with Albumin (Bos taurus) it was 0.722; in assay [12], -0.0324; in assay [13], -0.0986. Besides, the composite z-score was 0.091 in assay [14]; 0.386 in assay [15]; -0.0727 in assay [16]; 0.687 in the assay on Sam68 (KHDRBS1); 0.328 in assay [17]; -0.256 in [18]. Besides, in assay [2], the z-score is -0.273. Besides, in assay [11], the composite Z-score was 0.311 (inactive).

On to `C=CC[C@@]1(C(N)=O)N=C(c2ccc(OCCCO)cc2)O[C@@H]1c1ccccc1CN=[N+]=[N-]`, for which the composite z-score is 1.39 in assay [1]; -0.294 in [3]; 1.64 in assay [4]; 0.767 in assay [5]; 0.0597 in [6]; 0.166 in [7]. For the same compound, the composite z-score in assay [8] was 0.661; in [9], 1.91; in assay [10], 0.834; in the assay with Albumin (Bos taurus), 0.85; in assay [12], 0.185; in assay [13], -0.0712. The composite z-score in [14] is 0.875; in assay [15] it was 3.25; in assay [16], 1.13; in the assay on Sam68 (KHDRBS1), 1.3; in [17], -0.41; in assay [18], 1. This compound also showed a z-score in assay [2] of -1.56. For the same compound, in assay [11], the composite Z-score was -0.631 (inactive).

`O=C1OCC=C[C@H]2OC34C=CCN(c5ccc6ccccc6c5)C(=O)[C@H]3N(CCCCCCO)C(=O)[C@@H]4[C@@H]12` (stereo not given in full): the composite z-score in assay [1] is -0.925; in assay [3] it was -1.06; in assay [4], -0.327; in assay [5], 0.132; in assay [6], -0.152; in assay [7], 0.0121. Also, the composite z-score is 0.509 in assay [8]; 1.09 in assay [9]; -1.01 in assay [10]; 0.39 with Albumin (Bos taurus); -0.241 in assay [12]; -0.0472 in [13]. Also, the composite z-score in assay [14] is 0.837; in assay [15], 0.818; in [16], 0.941; in the assay with Sam68 (KHDRBS1), -1.42; in assay [17], -0.677; in assay [18], -0.486. In addition, the z-score in assay [2] was 0.699. Moreover, in [11], the composite Z-score is 0.164 (inactive).

Take `O=C1O[C@H](c2ccccc2)[C@H](c2ccccc2)N2[C@H]1[C@@H](C(=O)Nc1nc3ccccc3s1)[C@]1(C(=O)Nc3ccc(C#CC4(O)CCCCCC4)cc31)[C@H]2c1ccc(OCCO)cc1`: the composite z-score was 0.877 in assay [1]; 0.426 in assay [3]; 1.91 in [4]; 0.0521 in assay [5]; -0.0381 in [6]; -0.0446 in [7]. Besides, the composite z-score was 0.287 in assay [8]; 1.55 in [9]; 1.77 in assay [10]; 0.8 with Albumin (Bos taurus); -0.0562 in assay [12]; 0.146 in assay [13]. Moreover, the composite z-score in assay [14] is 0.219; in [15] it was 1.46; in assay [16] it was 1.7; in the assay with Sam68 (KHDRBS1), 1.3; in [17] it was 0.508; in [18] it was 1.11. Also, in [2], the z-score was -2.09. In assay [11], the composite Z-score was 0.905 (inactive).

The record behind these values is PubChem BioAssay.
